Reference: PubChem BioAssay AID651965 (National Center for Advancing Translational Sciences (NCATS), 2013)
Among all 340,000 compounds or so, about 6,400 (1.9%) were called active. Another 4% or so got no clear call; they are omitted. The sample holds actives, similar compounds and a random draw of the others, so the mix is not that of the screen. Calls come from the whole dose curve; as a rule, active = well fitted falling curve with a large enough effect; inconclusive = small, poorly fitted or top-dose-only effect; inactive = no such curve, though single readings can be large or run the other way.

target: ATP-dependent Clp protease proteolytic subunit (Bacillus subtilis (strain 168)) (UniProt P80244); assay: qHTS Assay for Activators of ClpP; note: the source files actives as falling curves though it sought activators and does not explain the sign; nearly all actives have a fitted effect of over 65% in size; settings: purified B. subtilis ClpP, FRET peptide cleavage, 20 min; series mostly up to 57.5 µM; activity change, negative = active: at the top concentration
How it was run: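 Purified B. subtilis ClpP, 10 microg/mL final in Tris/HCl pH8 with KCl, BSA, glycerol and Tween-20, cleaved an Abz/nitrotyrosine-quenched decapeptide. Fluorescence (ex 320, em 430) was read at 0 and 20 min at room temperature. Delta was normalized to 5.8 microM ADEP and DMSO/no-enzyme controls.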
Potency is the fitted concentration of half-maximal effect.

Sequence of ATP-dependent Clp protease proteolytic subunit (Bacillus subtilis (strain 168)) (P80244 whole entry, looked up): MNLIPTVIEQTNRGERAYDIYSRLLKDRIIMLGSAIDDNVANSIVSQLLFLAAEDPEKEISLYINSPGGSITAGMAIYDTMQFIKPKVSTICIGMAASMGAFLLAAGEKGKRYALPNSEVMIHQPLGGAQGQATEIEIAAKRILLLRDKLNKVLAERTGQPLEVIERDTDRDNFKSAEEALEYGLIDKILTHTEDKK

| Compound | activity change, negative = active | Potency |
| --- | --- | --- |
| Cc1nc2sc(C)c(C)n2c(=O)c1S(=O)(=O)NCCc1ccc(Cl)cc1 | – | 3.98 µM (active) |
| CCCCC(O)C1=C[N+](=O)CC=C1 (stereo not given) | -4.82% (inactive) | – |
| CC(C)(C)c1cc(=O)n2c(nc3ccccc32)[nH]1 | – | 15.8 µM (active) |
| O=C(CSc1ccccc1)Nc1cccc(S(=O)(=O)N2CCOCC2)c1 | 1% (inactive) | – |
| Cc1ccc(Sc2ccc(NC(=O)c3ccc(F)cc3)cc2C#N)cc1 | 4.22% (inactive) | – |
| CC(=O)c1sc2nc(SCC(=O)N3CCCCC3)[nH]c(=O)c2c1C | – | 31.6 µM (active) |
| OC(c1ccc(Cl)cc1)c1ncc(-c2ccc(Cl)cc2)[nH]1 (stereo not given) | -0.996% (inactive) | – |
| CC(=O)Nc1ccc(NC(=O)COc2ccc(-c3ccccc3)cc2)cc1 | 0.862% (inactive) | – |
| CO[C@@H]1CN(C)C(=O)c2cc(NC(=O)Nc3cc(F)ccc3F)ccc2OC[C@H](C)N(C(=O)c2ccccn2)C[C@@H]1C | 0.186% (inactive) | – |
| OC(CBr)CN1CCCCC1 (stereo not given) | 0.573% (inactive) | – |
| COc1ccc(S(=O)(=O)N2CCCCC2c2cc(C(=O)NCc3ccc(F)cc3)no2)cc1 (stereo not given) | 0.0963% (inactive) | – |
| CN(O)C(=S)c1ccccc1 | – | 11.2 µM (active) |
| CN1CCN(C(=O)c2ccc(-c3cc4nc(NCc5cccnc5)n(C)c(=O)c4s3)cc2)CC1 | 4.86% (inactive) | – |
| Nc1ccc(-c2nnc(-c3ccc(-c4ccccc4)cc3)o2)cc1 | – | 31.6 µM (active) |
| COc1cccc(NC(=O)C2(C)CCN2Cc2ccccc2Cl)c1 (stereo not given) | -0.477% (inactive) | – |
| O=C(CCC1N=C2c3ccccc3N=C(SCc3ccccc3F)N2C1=O)NCCc1ccccc1 (stereo not given) | 4.35% (inactive) | – |
| Cc1ccc(OCC(=O)Nc2ccc(-c3nnc(-c4ccco4)o3)cc2)cc1 | – | 28.2 µM (active) |
| CCC(O)CNc1nc(-n2nc(C)cc2C)nc2sc3c(c12)CC(C)(C)OC3 (stereo not given) | -5.09% (inactive) | – |
| Cc1ccccc1-c1csc(C(O)c2cccc(Cl)c2)n1 (stereo not given) | -1.81% (inactive) | – |
| COc1ccc(CCNC(=O)c2ccc3c(c2)nc(C)n3-c2ccc(Br)cc2)cc1OC | -1.76% (inactive) | – |
| CCCNc1ncnc2c1c(-c1ccccc1)cn2-c1ccc(OCC)cc1 | – | 25.1 µM (active) |
| CCOC(=O)N1CCN(C(=O)C(=O)Nc2sc3c(c2C#N)CC(C)(C)OC3)CC1 | -0.849% (inactive) | – |
| Cc1ccc(-n2c(N)c(C(=O)N3CCOCC3)sc2=S)c(C)c1 | 0.999% (inactive) | – |
| CCOCCCNC(=O)c1cn(CC(C)C)c(=O)c2c1c1ccccc1n2C | – | 39.8 µM (active) |
| Cc1ccc([C@H]2C[C@H](O)[C@@H](n3cc(COC(=O)c4ccccc4)nn3)CN2CC2CCCCC2)cc1 | -2.3% (inactive) | – |

| Compound | activity change, negative = active | Potency |
| --- | --- | --- |
| C=CCNC(=O)CSc1nc2sc(C)c(C)c2c(=O)[nH]1 | -1.33% (inactive) | – |
| C=C1C(=O)[C@]23C[C@H]1CCC2[C@@]1(C)C(C[C@@H]3O)[C@](C)(C(=O)O)CC[C@@H]1O (stereo not given in full) | 0.0201% (inactive) | – |
| COC(=O)[C@@]12C[C@@H](CC(=O)NCCCCc3ccccc3)C(=O)N(Cc3ccccc3)C1=CCC(C)(C)C2 | -1.89% (inactive) | – |
| CC(C)OC(=O)CC(=O)CC(O)c1cccc([N+](=O)[O-])c1 (stereo not given) | 1.54% (inactive) | – |
| O=C(Cc1c(O)c2ccccc2[nH]c1=O)NCc1ccccc1 | – | 20 µM (active) |
| OC[C@@H]1CN(Cc2ccncc2)C[C@H](n2cnc3c(N4CCN(c5ccccc5)CC4)ncnc32)O1 | -3.11% (inactive) | – |
| NCCCNC(=S)NCCCN(Cc1ccc(Cl)cc1)c1ccc(Br)cn1 | -0.884% (inactive) | – |
| CN(Cc1ccccc1)C(=O)c1cc2c(=O)n(C)c3ccccc3c2s1 | -25.1% (inactive) | – |
| Cc1nn(Cc2ccccc2)c(C)c1C(=O)NCCCN1CCCC1=O | 0.973% (inactive) | – |
| Cc1cc(OCCCN2CCN(Cc3ccccc3)CC2)ccc1[N+](=O)[O-] | 2.82% (inactive) | – |
| CCOC(=O)CSC1=Nc2ccccc2C2=NC(CCC(=O)NCc3ccc(F)cc3)C(=O)N12 (stereo not given) | 4.54% (inactive) | – |
| O=C(C(=O)N1CCN(c2ccccc2)CC1)c1ccc2c(c1)OCO2 | 0.571% (inactive) | – |
| Cn1c(=O)c2[nH]c(NCC3CCCO3)nc2n(-c2ccccc2)c1=O (stereo not given) | – | 28.2 µM (active) |
| CC(C)Nc1nc(NCCOc2ccccc2Cl)c2sccc2n1 | -4.76% (inactive) | – |
| CCOc1cccc2cc(C(=O)OCC(=O)Nc3c(C)cccc3CC)c(=O)oc12 | 12.9% (inactive) | – |
| CCOc1ccc(CCN2C(=O)C(=O)N([C@@H](Cc3ccc(O)cc3)CN3CCC[C@H]3CN3C(=O)C(=O)NC[C@@H]3CC(C)C)C[C@@H]2Cc2ccccc2)cc1 | -1.5% (inactive) | – |
| CC(=O)NCCNC(=O)c1cc(-c2cccc3ccccc23)nc2ccccc12 | -5.07% (inactive) | – |
| Cc1nnc(SCC(=O)N2c3ccccc3C(C)(c3ccc(Cl)cc3)CC2(C)C)s1 (stereo not given) | – | 31.6 µM (active) |
| CC1(C)CC(=O)c2cc(OCC(=O)NCC3CCCO3)ccc2O1 (stereo not given) | – | 11.2 µM (active) |
| O=C(CSc1nnc(-c2ccco2)o1)NCC(=O)c1ccccc1 | 0.0274% (inactive) | – |
| N#Cc1ccc(C(C(=O)NCc2ccccc2)n2c(=O)c(-c3ccco3)nc3ccccc32)cc1 (stereo not given) | 3.44% (inactive) | – |
| CC(C)C(=O)N1CCC2(CC1)Oc1ccc(F)cc1C(=O)C21CC(c2ccccc2)=NO1 (stereo not given) | -6.58% (inactive) | – |
| Cc1ccc(F)c(S(=O)(=O)NC(=O)C2(C)CCN2C(=O)c2ccco2)c1 (stereo not given) | 2.02% (inactive) | – |
| CCc1nc2ccc(C(=O)N3CCN(S(=O)(=O)CC)CC3)cn2c1N(C=O)CCC(C)C | -1.82% (inactive) | – |
| O=C1c2ccccc2C(=O)N1c1ccccc1S(=O)C(F)(F)F (stereo not given) | -3.11% (inactive) | – |

| Compound | activity change, negative = active | Potency |
| --- | --- | --- |
| CCN1CCCC1Cn1cnc2c([nH]c3cc(OC)ccc32)c1=O (stereo not given) | -28.6% (inactive) | – |
| Cc1ccc(C(=O)COc2cccc(NC(=O)c3ccco3)c2)cc1 | – | 15.8 µM (active) |
| COc1ccc(NC(=O)CN2CCN(S(=O)(=O)c3ccc(F)cc3)CC2)cc1Cl | 3.19% (inactive) | – |
| CCCNC(=O)c1cc2c(c(-c3cccc(-c4ccc(C#N)cc4)c3)n1)[C@@H](CCO)N(C(=O)CC)C2 | -7% (inactive) | – |
| Cc1cc(Nc2ccc(C)c(C)c2)n2ncnc2n1 | 0.336% (inactive) | – |
| Cc1cc(=O)oc2cc(NC(=O)C(C)Oc3ccccc3)ccc12 (stereo not given) | – | 28.2 µM (active) |
| COc1ccc(C(=O)NNS(=O)(=O)c2ccc(C)cc2)cc1 | -7.98% (inactive) | – |
| COc1cc2nc(N3CCCN(C)CC3)nc(NC(C)C)c2cc1OC | 4.14% (inactive) | – |
| COC(=O)c1c(C)c(C)nc(N)c1C#N | – | 8.91 µM (active) |
| CCc1cc(=O)oc2cc(C)cc(OCC(=O)N3CCC[C@@H]3C(=O)O)c12 | 4.5% (inactive) | – |
| OCC1OC(n2cnc3c(N4CCCC4)ncnc32)C(O)C1O (stereo not given) | 0.893% (inactive) | – |
| CCCC(=O)Nc1ccc(C(=O)N/N=C/c2ccc[nH]2)cc1 | 1.82% (inactive) | – |
| COc1cccc(CNC(=O)CSc2c3c(nc4cc(Cl)ccc24)CCCC3)c1 | -1.55% (inactive) | – |
| NS(=O)(=O)c1ccc(CCNC(=O)c2ccc(Cl)c(S(=O)(=O)N3CCCCCC3)c2)cc1 | -3.6% (inactive) | – |
| CS(=O)(=O)/C(C#N)=C/c1cccn1S(=O)(=O)c1ccc([N+](=O)[O-])cc1 | -2.66% (inactive) | – |
| COc1cc(/C=C/C(=O)O)cc(S(=O)(=O)Nc2ccccc2SC)c1OC | -0.984% (inactive) | – |
| CCOC(=O)[C@]12CCCC=C1N(Cc1cccc3ccccc13)C(=O)[C@H](CC(=O)NCC13CC4CC(CC(C4)C1)C3)C2 | -3.53% (inactive) | – |
| Cc1ccccc1NC(=O)c1ccc(COc2ccc3c(C)cc(=O)oc3c2)cc1 | -26% (inactive) | – |
| Cc1cc(=O)oc2cc(NC(=O)C3CC(=O)N(Cc4ccccc4)C3)ccc12 (stereo not given) | 39.1% (inactive) | – |
| COc1ccc(CCNC(=O)CSc2nc(C)nc3c2oc2ccccc23)cc1OC | 1.33% (inactive) | – |
| COCCCn1c(CCC(=O)O)ccc1-c1ccc(F)cc1 | – | 31.6 µM (active) |
| Cc1nc(N=C(N)N)nc2c(C)cccc12 | 0.0945% (inactive) | – |
| Cc1ccc(O)c(CCc2ccccc2)n1 | – | 28.2 µM (active) |
| CCOc1ccc(NC(=O)c2ncoc2-c2ccco2)cc1 | -2.31% (inactive) | – |
| O=[N+]([O-])c1cc(S(=O)(=O)N2CCCC2)ccc1NN=C1CCCC1 | 1.19% (inactive) | – |

| Compound | activity change, negative = active | Potency |
| --- | --- | --- |
| O=[N+]([O-])c1ccc(N/N=C2/CCCCC2c2ccccn2)c([N+](=O)[O-])c1 (stereo not given) | -1.38% (inactive) | – |
| Cc1cccc(CN2Cc3cccc4c3[C@H](C=CC4)CC2=S)c1 | -3.52% (inactive) | – |
| COC(=O)c1c(NC(=O)c2ccc(Cl)c(Cl)c2)sc2c1CCCC2 | -1.63% (inactive) | – |
| Nc1nc(CSc2nnnn2-c2ccccc2)nc(Nc2ccccc2)n1 | -2.32% (inactive) | – |
| CCc1nc2c(OCCOc3ccccc3)cccn2c1N(C)C(=O)c1ccccc1F | -3.73% (inactive) | – |
| COc1cccc(CNc2nc(NCc3ccccc3OC)nc3ccsc23)c1 | -28.5% (inactive) | – |
| CCCCNC(=O)Cn1c(SCc2cccc(Cl)c2)nc2ccncc21 | -5.3% (inactive) | – |
| COc1ccc(/C=C2\SC(=O)N(CCC(=O)NC3CCS(=O)(=O)C3)C2=O)cc1 (stereo not given) | 0.178% (inactive) | – |
| COC(=O)c1ccc2nc(-c3ccc(F)cc3)c(Cc3ccc(C)cc3)n2c1 | -16.6% (inactive) | – |
| Cc1ccc([C@H]2N[C@]3(CCCN(CC4CCCCC4)C3=O)[C@H]3C(=O)N(Cc4ccccc4)C(=O)[C@@H]23)cc1 | 0.684% (inactive) | – |
| Cc1nn(Cc2ccccc2)c(Cl)c1C(=O)OC1CCOC1=O (stereo not given) | 0.992% (inactive) | – |
| O=C(NCc1ccccc1)c1ccc2c(c1)nc1n2CCCCC1 | -5.59% (inactive) | – |
| Nc1nnc(SCC(=O)Nc2ccc3nc(SCC(=O)Nc4ccccc4)sc3c2)s1 | – | inactive |
| N#Cc1ccccc1-n1c(N)c(C(=O)N2CCCC2)sc1=S | -4.07% (inactive) | – |
| COc1ccc(NC(=O)CSc2nc3ccccc3[nH]2)cc1 | -0.614% (inactive) | – |
| CC1=CC(C)(C)N(C(=O)CSc2nnc(-c3ccccc3)o2)c2ccc(C)cc21 | -0.107% (inactive) | – |
| O=C(Cn1c(=O)nc(-c2ccccc2)c2cc(Cl)ccc21)NCc1ccc(Cl)cc1 | 4.43% (inactive) | – |
| Cc1nc2c(OCc3cccc(Cl)c3)cccn2c1N(C)CC1CC1 | -11.2% (inactive) | – |
| CCc1nc2c(OCCOc3ccccc3)cccn2c1N(C=O)Cc1ccc(OC)cc1 | -3.9% (inactive) | – |
| O=C(CN1CCCC1)Nc1sc2c(c1C(=O)Nc1ccccc1)CCCC2 | – | 28.2 µM (active) |
| O=C(Nc1ccc2oc(-c3ccc4ccccc4c3)nc2c1)c1cccs1 | – | 3.55 µM (active) |
| O=C(Nc1cc(C(F)(F)F)ccc1Cl)c1nc2ccccc2nc1N1CCCCC1 | 0.902% (inactive) | – |
| Cc1cccc(C(=O)Nc2ccccc2-c2nnn(CC(=O)Nc3ccc4c(c3)OCCO4)n2)c1 | 3.15% (inactive) | – |
| COc1ccc(CSc2nnnn2-c2ccc(C(=O)O)cc2)cc1 | 1.38% (inactive) | – |
| O=C(CSc1nc2c(cnn2-c2ccc(F)cc2)c(=O)[nH]1)N1CCCCCC1 | -2.99% (inactive) | – |
